Experiment [1] has as its target Cytochrome P450 2D6 (Homo sapiens) (UniProt P10635). Briefly: Cytochrome P450 Family 2 Subfamily D Member 6 (CYP2D6) small molecule antagonists: luciferase reporter qHTS assay (AID 1671196). Further: series mostly up to about 120 µM; nearly all actives have a fitted effect of over 50% in size. The procedure, abridged:
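Read-out is luminescence from luciferin formed by CYP2D6 turnover of a proluciferin substrate, recorded as relative luminescence units. Reactions ran 1 h at room temperature after NADPH regeneration solution was added.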

In experiment [2] the target is Cytochrome P450 2C19 (Homo sapiens) (UniProt P33261). Nature of the experiment: Cytochrome P450 Family 2 Subfamily C Member 19 (CYP2C19) small molecule antagonists: luciferase reporter qHTS assay (AID 1671197). Further: nearly all actives have a fitted effect of over 65% in size. Further: potency means the concentration at half of the fitted maximal effect. The procedure, abridged:
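Enzyme-substrate mix with proluciferin substrate (P450-Glo CYP2C19 system) preincubated with compounds 10 min at room temperature; NADPH regeneration solution added, 37C for 1 h; detection reagent stops reaction, luminescence read after 20 min. Ketoconazole positive control.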
(In general: In a reporter assay the amount or activity of a reporter protein is the signal.)

Experiment [3] deals with Cytochrome P450 1A2 (Homo sapiens) (UniProt P05177). Briefly: Cytochrome P450 Family 1 Subfamily A Member 2 (CYP1A2) small molecule antagonists: luciferase reporter qHTS assay (AID 1671199). Further: nearly all actives have a fitted effect of over 50% in size. Further: potency means the concentration at half of the fitted maximal effect. A digest of the protocol:
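P450-Glo CYP1A2, 1536-well qHTS: enzyme/proluciferin substrate + cpd (DMSO), 10 min RT; NADPH regen, 1 h RT; detection reagent, 20 min; luminescence, RLU.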

The target in experiment [4] is Cytochrome P450 3A4 (Homo sapiens) (UniProt P08684). Briefly: Cytochrome P450 Family 3 Subfamily A Member 4 (CYP3A4) small molecule antagonists: luciferase reporter qHTS assay (AID 1671201). Further: nearly all actives have a fitted effect of over 50% in size. Further: potency means the concentration at half of the fitted maximal effect. A digest of the protocol:
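Room-temperature assay throughout: 10 min compound–enzyme/substrate preincubation, 1 h reaction after NADPH regeneration solution, 20 min detection. Luciferin formed from proluciferin substrate is quantified by luminescence.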

For experiment [5], the target named is Voltage-gated inwardly rectifying potassium channel KCNH2 (Homo sapiens) (UniProt Q12809). Nature of the experiment: Human Ether-a-go-go-Related Gene (hERG) channel small molecule antagonists: fluorescence cell-based qHTS assay (AID 1671200).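 Further: hERG-expressing U2OS cells given a thallium stimulus after FluxOR II dye loading; series mostly up to about 77 µM; nearly all actives have a fitted effect of over 50% in size.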 The procedure, abridged:
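Cell line hERG-U2OS; dye FluxOR II, 1 h RT dark; Tl+ stimulus; ex 480/em 540 nm, read each second for 2 min.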
In general terms: Block of hERG is tested as a sign of cardiac risk.

For experiment [6], the target named is Cytochrome P450 2C9 (Homo sapiens) (UniProt P11712). Nature of the experiment: Cytochrome P450 Family 2 Subfamily C Member 9 (CYP2C9) small molecule antagonists: luciferase reporter qHTS assay (AID 1671198). The procedure, abridged:
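Enzyme-substrate mix preincubated with compound 10 min at room temperature; reaction started with NADPH regeneration solution, 1 h 37C. Luminescent luciferin product read after 20 min detection reagent.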

Results filed as inconclusive are left out. Activity calls are given as the source filed them. The call rests on the fitted dose curve; in most records, active means well fitted curve in the direction sought with a large enough effect in the repeat runs; inconclusive means weak or mixed curves; inactive means no such curve, though single readings can be large; an effect the other way counts as inactive or inconclusive.

Sequence of Cytochrome P450 1A2 (Homo sapiens) (P05177 whole entry, looked up): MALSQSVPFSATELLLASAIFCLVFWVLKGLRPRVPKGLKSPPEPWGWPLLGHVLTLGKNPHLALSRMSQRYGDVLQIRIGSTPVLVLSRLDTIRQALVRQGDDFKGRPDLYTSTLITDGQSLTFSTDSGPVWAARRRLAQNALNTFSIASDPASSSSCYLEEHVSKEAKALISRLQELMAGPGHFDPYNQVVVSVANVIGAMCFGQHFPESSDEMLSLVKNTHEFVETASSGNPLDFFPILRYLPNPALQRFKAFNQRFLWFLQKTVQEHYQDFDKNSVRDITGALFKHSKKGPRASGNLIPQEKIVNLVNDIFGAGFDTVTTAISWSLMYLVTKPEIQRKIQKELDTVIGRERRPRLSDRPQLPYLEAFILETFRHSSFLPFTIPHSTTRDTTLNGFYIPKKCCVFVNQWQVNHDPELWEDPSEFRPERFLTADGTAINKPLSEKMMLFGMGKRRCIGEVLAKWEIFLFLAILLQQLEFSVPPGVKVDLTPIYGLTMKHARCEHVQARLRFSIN
Sequence of Cytochrome P450 2C19 (Homo sapiens) (P33261 whole entry, looked up): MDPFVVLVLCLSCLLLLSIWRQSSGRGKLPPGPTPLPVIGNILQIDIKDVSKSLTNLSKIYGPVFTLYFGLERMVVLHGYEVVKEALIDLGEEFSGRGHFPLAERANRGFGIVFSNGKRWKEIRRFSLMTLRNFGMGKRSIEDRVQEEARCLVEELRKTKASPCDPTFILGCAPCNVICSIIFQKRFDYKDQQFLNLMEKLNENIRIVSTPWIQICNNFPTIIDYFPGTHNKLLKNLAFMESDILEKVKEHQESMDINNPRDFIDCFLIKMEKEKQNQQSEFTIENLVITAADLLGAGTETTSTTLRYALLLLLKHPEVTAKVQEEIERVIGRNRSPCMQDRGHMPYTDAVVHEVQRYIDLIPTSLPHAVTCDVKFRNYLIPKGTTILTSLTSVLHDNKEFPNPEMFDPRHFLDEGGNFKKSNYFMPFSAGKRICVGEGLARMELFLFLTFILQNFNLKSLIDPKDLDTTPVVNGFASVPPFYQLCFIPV
Sequence of Cytochrome P450 2D6 (Homo sapiens) (P10635 whole entry, looked up): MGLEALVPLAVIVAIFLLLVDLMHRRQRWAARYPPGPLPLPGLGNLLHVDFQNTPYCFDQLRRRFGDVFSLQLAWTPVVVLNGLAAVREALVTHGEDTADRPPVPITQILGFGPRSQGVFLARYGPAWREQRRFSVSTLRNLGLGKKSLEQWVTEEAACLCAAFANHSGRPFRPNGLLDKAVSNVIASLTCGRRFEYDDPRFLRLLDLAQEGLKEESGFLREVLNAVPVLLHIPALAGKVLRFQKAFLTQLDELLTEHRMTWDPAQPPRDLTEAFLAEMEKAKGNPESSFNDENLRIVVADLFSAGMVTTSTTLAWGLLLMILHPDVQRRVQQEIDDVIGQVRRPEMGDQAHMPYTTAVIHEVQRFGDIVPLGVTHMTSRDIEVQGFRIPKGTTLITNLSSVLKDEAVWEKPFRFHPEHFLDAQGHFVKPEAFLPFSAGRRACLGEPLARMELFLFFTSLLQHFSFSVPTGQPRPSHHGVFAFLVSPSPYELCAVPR
Sequence of Cytochrome P450 3A4 (Homo sapiens) (P08684 whole entry, looked up): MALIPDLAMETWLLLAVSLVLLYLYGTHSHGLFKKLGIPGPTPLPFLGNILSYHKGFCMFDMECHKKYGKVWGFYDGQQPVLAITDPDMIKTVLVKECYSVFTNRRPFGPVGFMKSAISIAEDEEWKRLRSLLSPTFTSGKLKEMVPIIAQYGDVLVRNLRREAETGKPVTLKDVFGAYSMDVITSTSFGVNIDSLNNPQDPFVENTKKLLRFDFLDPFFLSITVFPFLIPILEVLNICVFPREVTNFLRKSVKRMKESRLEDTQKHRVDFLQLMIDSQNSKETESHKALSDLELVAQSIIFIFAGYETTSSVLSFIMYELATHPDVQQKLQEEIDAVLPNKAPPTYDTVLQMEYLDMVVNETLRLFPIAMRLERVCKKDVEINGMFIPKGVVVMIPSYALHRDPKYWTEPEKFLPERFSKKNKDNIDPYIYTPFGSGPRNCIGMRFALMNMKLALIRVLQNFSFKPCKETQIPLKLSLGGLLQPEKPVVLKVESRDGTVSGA
Sequence of Voltage-gated inwardly rectifying potassium channel KCNH2 (Homo sapiens) (Q12809 whole entry, looked up): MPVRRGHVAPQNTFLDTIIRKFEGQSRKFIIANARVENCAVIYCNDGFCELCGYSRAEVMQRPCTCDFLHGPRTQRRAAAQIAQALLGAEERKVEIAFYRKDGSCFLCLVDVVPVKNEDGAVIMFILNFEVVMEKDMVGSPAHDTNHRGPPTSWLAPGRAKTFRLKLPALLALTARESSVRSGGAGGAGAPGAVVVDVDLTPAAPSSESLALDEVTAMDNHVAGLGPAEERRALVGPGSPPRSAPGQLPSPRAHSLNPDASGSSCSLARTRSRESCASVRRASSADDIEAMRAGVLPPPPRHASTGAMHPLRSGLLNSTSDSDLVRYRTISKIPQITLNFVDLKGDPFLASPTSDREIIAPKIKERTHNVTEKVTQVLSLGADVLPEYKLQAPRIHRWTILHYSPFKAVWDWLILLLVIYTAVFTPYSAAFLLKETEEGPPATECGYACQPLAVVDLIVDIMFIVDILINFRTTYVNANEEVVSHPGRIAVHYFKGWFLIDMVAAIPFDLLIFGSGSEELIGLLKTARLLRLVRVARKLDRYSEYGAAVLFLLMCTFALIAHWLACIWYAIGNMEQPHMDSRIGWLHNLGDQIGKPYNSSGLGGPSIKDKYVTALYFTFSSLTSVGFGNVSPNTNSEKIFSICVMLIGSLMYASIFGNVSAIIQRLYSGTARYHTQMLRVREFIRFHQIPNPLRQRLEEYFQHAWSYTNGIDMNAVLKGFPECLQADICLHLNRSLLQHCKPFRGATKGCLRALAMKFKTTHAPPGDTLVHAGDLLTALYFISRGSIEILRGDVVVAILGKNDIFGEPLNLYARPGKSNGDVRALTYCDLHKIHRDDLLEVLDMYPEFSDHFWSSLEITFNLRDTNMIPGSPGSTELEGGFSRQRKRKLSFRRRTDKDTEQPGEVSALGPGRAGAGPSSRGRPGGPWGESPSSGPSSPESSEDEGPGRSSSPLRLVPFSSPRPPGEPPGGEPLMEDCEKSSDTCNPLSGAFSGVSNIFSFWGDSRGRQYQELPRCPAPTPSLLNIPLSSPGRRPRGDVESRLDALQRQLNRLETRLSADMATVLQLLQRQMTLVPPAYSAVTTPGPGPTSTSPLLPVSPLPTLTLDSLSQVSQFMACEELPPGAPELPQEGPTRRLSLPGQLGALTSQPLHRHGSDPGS
Sequence of Cytochrome P450 2C9 (Homo sapiens) (P11712 whole entry, looked up): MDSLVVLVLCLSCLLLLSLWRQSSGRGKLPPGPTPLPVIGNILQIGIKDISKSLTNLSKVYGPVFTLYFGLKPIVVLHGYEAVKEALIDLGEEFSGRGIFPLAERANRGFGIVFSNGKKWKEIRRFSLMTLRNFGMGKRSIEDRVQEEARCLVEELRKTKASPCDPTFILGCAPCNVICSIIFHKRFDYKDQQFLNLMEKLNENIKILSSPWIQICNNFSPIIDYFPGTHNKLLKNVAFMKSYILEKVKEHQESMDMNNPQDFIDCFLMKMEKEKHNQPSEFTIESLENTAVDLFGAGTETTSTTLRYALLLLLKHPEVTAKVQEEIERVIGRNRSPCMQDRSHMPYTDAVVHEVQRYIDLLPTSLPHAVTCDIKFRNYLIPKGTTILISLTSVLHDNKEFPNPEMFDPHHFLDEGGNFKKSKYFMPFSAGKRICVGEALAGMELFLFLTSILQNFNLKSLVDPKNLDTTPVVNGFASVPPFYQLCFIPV

Turning to `CC[C@H]1OC(=O)[C@H](C)[C@@H](O[C@H]2C[C@@](C)(OC)[C@@H](O)[C@H](C)O2)[C@H](C)[C@@H](O[C@@H]2O[C@H](C)C[C@H](N(C)C)[C@H]2O)[C@](C)(O)C[C@@H](C)C(=O)[C@H](C)[C@@H](O)[C@]1(C)O`, the Potency result in experiment [1], in experiment [2] and in experiment [3] was “inactive” throughout. The Potency in experiment [4] was 3.45 µM (active).

`CCCCCCCC(=O)OCCCCCC`: the Potency result in experiment [1], in experiment [2], in experiment [3] and in experiment [5] was “inactive” throughout.

As for `O=C1OC(=O)c2c(Br)c(Br)c(Br)c(Br)c21`, the Potency entry in experiment [1], in experiment [2], in experiment [3] and in experiment [5] was “inactive” each time.

With `[Cl][Nd]([Cl])[Cl]`, the Potency result in experiment [1], in experiment [2], in experiment [3], in experiment [5] and in experiment [4] was “inactive” throughout.

Regarding `CCCCCCCCCCCCCOS(=O)(=O)O`, the Potency entry in experiment [1], in experiment [2], in experiment [3], in experiment [5] and in experiment [4] was “inactive” each time.

For the molecule `Cc1ccc(S(=O)(=O)NC(=O)NC2CCCCC2)cc1`, the Potency result in experiment [1], in experiment [2], in experiment [3], in experiment [5] and in experiment [4] was “inactive” each time.

For the molecule `SCCc1cnccn1`, the Potency entry in experiment [1] and in experiment [5] was “inactive” throughout. The values for the Potency in experiment [2] and in experiment [3] were 31.7 µM (active) and 35.6 µM (active), respectively.

With `C/C(C=O)=C\c1ccccc1`, the Potency result in experiment [1], in experiment [2], in experiment [3] and in experiment [5] was “inactive” in each case.

As for `Cc1ccc(Nc2c(F)cccc2Cl)c(CC(=O)O)c1`, the Potency result in experiment [1], in experiment [5] and in experiment [4] was “inactive” each time. The Potency was 8.71 µM (active) in experiment [2] and 12.3 µM (active) in experiment [3].

With `C1CCCCC1`, the Potency entry in experiment [1], in experiment [2], in experiment [3], in experiment [5] and in experiment [4] was “inactive” in each case.

Regarding `CCC(=O)OCc1ccc(OC)cc1`, the Potency entry in experiment [1], in experiment [5] and in experiment [4] was “inactive” each time. Besides, the Potency is 64.9 µM (active) in experiment [2] and 57.8 µM (active) in experiment [3].

For `C=CC(=O)O`, the Potency entry in experiment [1], in experiment [3] and in experiment [4] was “inactive” each time.

`CN=C(N)NC(=O)Nc1c(C)cccc1C`: the Potency result in experiment [1], in experiment [6], in experiment [3], in experiment [5] and in experiment [4] was “inactive” each time.

Consider `CCSC(=O)N(CC)CC`, for which the Potency result in experiment [1], in experiment [2], in experiment [5] and in experiment [4] was “inactive” each time.

In the case of `Nc1c(Cl)cc(Cl)cc1[N+](=O)[O-]`, the Potency result in experiment [1], in experiment [6], in experiment [5] and in experiment [4] was “inactive” in each case. The Potency in experiment [3] was 5.64 µM (active).

As to `CCCCCCC(O)CCOC(C)=O` (stereo unspecified), the Potency entry in experiment [1], in experiment [5] and in experiment [4] was “inactive” in each case. For the same molecule, the Potency in experiment [2] is 167 µM (active).

`O=C(O)c1ccc(O)cc1O`: the Potency entry in experiment [1], in experiment [6], in experiment [3], in experiment [5] and in experiment [4] was “inactive” throughout.

Source of the values: PubChem BioAssay (Tox21).
